Experimental data reported in PubChem BioAssay AID1851 (National Center for Advancing Translational Sciences (NCATS), 2009).
Hit rate of the full screen: of about 16,000 compounds, about 2,600 (16%) were called active. Inconclusive results (about 20%) are left out. The call rests on the fitted dose curve; in most records, active means well fitted curve in the direction sought with a large enough effect; inconclusive means small, poorly fitted or top-dose-only effect, or effect the other way; inactive means no such curve, though single readings can be large or run the other way. Only a sample is shown.

biological target: Cytochrome P450 2D6 (Homo sapiens) (UniProt P10635); experiment: Cytochrome panel assay with activity outcomes; details: recombinant CYP, pro-luciferin dealkylation, luminescence, p450-cyp2d6; series mostly up to 57.1 µM
Sequence (P10635 whole entry, looked up): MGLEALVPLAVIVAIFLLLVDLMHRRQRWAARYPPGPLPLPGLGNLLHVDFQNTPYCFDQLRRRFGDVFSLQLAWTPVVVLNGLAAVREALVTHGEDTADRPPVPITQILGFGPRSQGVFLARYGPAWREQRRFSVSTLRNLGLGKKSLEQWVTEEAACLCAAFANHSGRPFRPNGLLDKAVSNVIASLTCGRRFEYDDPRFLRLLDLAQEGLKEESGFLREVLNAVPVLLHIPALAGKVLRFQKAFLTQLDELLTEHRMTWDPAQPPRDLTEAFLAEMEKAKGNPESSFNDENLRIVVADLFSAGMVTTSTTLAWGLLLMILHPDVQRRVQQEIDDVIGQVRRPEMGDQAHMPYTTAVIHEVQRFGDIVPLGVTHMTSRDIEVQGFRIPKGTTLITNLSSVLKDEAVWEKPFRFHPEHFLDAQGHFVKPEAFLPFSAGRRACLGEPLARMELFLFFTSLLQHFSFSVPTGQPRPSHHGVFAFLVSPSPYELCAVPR
On the % scale 0 is the no-effect control and ±100 the full control effect.

SMILES	AC50	activity, negative = inhibition
c1ccc2cc(C3=NCCN3)ncc2c1	inactive	–
COc1ccccc1CNC(=O)C/C(C)=N/NC(=O)Cc1ccccc1	inactive	–
O=c1c(-c2cc(F)cc(F)c2)nc2cncnc2n1C1CC1	inactive	–
CC[N+](CC)(CC)CC	inactive	–
N=C(N)SCc1ccc(Cl)cc1Cl (tested in a mixture with another compound)	3.16 µM (active)	–
CCNc1ncc2nc(-c3ccccc3)c(=O)n(C)c2n1	inactive	–
CCCCN1C(=O)CCC(C(=O)O)C1c1ccccc1 (stereo not drawn)	inactive	–
NCCCNCCCCNCCCN	inactive	–
Cc1cccc(NC(NC(=O)c2cccnc2)C(Cl)(Cl)Cl)c1 (stereo not drawn)	inactive	–
Cc1ccc(/C=N/NC(=O)Cn2nccc2C)o1	inactive	–
COc1ccc2[nH]cc(CCNc3ncncc3-c3ccccc3OC)c2c1	1.26 µM (active)	–
O=C(COc1ccc([N+](=O)[O-])cc1)Nc1ccc(C(=O)NCc2cccnc2)cc1	3.16 µM (active)	–
COc1ccccc1/C=N/NC(=O)CC(=O)Nc1ccc(Cl)c(Cl)c1	28.2 µM (active)	–
Cc1ccccc1NC(=S)NC(=O)c1cc(-c2ccccc2)nc2ccccc12	inactive	–
O=C1C(=O)N(c2cccc(Cl)c2)C(c2ccccc2[N+](=O)[O-])/C1=C(\O)c1ccccc1 (stereo not drawn)	inactive	–
CC(C)C[C@H](NC(=O)[C@@H](O)[C@@H](N)Cc1ccccc1)C(=O)O	inactive	–
Cc1cccc(C)c1NC(=O)Nc1ccc(S(N)(=O)=O)cc1	–	-10.2% [at 11.4 µM] (inactive)
N#C/C(=C/N1CCOCC1)c1ccccc1	inactive	–
CO[C@H]1COC(=O)C/C=C\[C@@H](C)COC(=O)[C@@H](OCc2ccccc2)/C=C\[C@@H]1C	–	1.83% [at 11.4 µM] (inactive)
O=C(O)c1c(-c2c3ccc(=O)cc-3oc3cc(O)ccc23)cc2ccccc2c1-c1ccccc1	–	6.33% [at 11.4 µM] (inactive)
CCCCOc1ccccc1N	inactive	–

SMILES	AC50	activity, negative = inhibition
CN=c1nc(-c2ccccc2)n(-c2ccccc2)s1	31.6 µM (active)	–
C(=N/Nc1nnc2c(n1)[nH]c1ccccc12)/c1cccnc1	–	-5% [at 11.4 µM] (inactive)
CN(CCC#N)C(=O)c1ccc(CNS(=O)(=O)c2ccc(F)cc2)cc1	28.2 µM (active)	–
N/C(=N\c1nc2ccccc2o1)NC(=O)c1ccccc1F	inactive	–
Cc1ccccc1C1C(C#N)=C2N=C(N)c3c(sc4c3CCCCC4)N2C2=C1C(=O)CC(C)(C)C2 (stereo not drawn)	inactive	–
O=c1[nH]c2cc(Cl)ccc2c(O)c1-c1ccc(Oc2ccccc2)cc1	inactive	–
CC1(C)SC(=S)N(NC(=O)Nc2ccccc2)C1N(O)C(=O)Nc1ccccc1 (stereo not drawn)	25.1 µM (active)	–
O=C(Nn1cnc2ccccc2c1=O)c1ccc(F)cc1Cl	28.2 µM (active)	–
CCCC[C@H]1C(=O)N(c2ccccc2)N(c2ccc(O)cc2)C1=O	–	-4.48% [at 25.6 µM] (inactive)
CCCCCCCCN1C(=O)N(C)C(N(O)C(=O)NC)C1(C)C (stereo not drawn)	inactive	–
O=C(O)Cc1cc2ccccc2nc1C(=O)O	inactive	–
Cc1noc(C)c1-c1nc(NC2CCNCC2)c2ccccc2n1	inactive	–
O=C(CC1CCCCC1)N1CCC(c2nc(-c3ccc(S(=O)(=O)N4CCCC4)cc3)no2)CC1	inactive	–
CC[C@H](C)C(=O)O[C@@H]1C[C@H](C)C=C2C=C[C@H](C)[C@@H](CC[C@H]3C[C@@H](O)CC(=O)O3)[C@H]21	inactive	–
CCCCc1ccc(-c2csc(/C(C#N)=C/c3ccc(C)o3)n2)cc1	inactive	–
CC1CC2=C(NC(=S)NC2c2ccc(F)cc2)/C(=C/c2ccc(F)cc2)C1 (stereo not drawn)	inactive	–
CCOC(=O)c1c(C)c(C(=O)N2CCN(C(=O)c3ccco3)CC2)c(C)n1C	inactive	–
O=[N+]([O-])c1cccc(/C=N\Nc2ccc3ccccc3n2)c1O	3.16 µM (active)	–
COC(=O)c1cc(Br)c(=O)n(CCc2ccc(O)cc2)c1	inactive	–
CCCCOC(=O)Nc1nc2ccccc2s1	inactive	–
COCCn1c(=O)c(C)nc2cnc(N(C)C)nc21	inactive	–

SMILES	AC50	activity, negative = inhibition
Cc1ccc(-c2nnc(N(C)C(=O)c3cccnc3)s2)cc1	inactive	–
COc1ccc(N(CC(=O)NCc2cccc(OC)c2)S(=O)(=O)c2c(C)noc2C)cc1	14.1 µM (active)	–
CC(SCc1cn2cc(Cl)ccc2n1)C(=O)O (stereo not drawn)	inactive	–
CN(C)CCC=C1c2ccccc2C=Cc2ccccc21	6.31 µM (active)	–
CCCNC(=S)Nc1ccc(Br)cc1	inactive	–
O=C(O)c1c2ccccc2cc2ccccc12	inactive	–
CN1CCN(c2nc3c(c(=O)n(C)c(=O)n3C)n2C)CC1	–	6.17% [at 11.4 µM] (inactive)
COCCNC(=O)c1ccc2c(c1)nc(C)n2-c1cc(OC)c(OC)c(OC)c1	inactive	–
CC(C)(C)NC(=O)Cn1cnc([N+](=O)[O-])n1	inactive	–
Cc1ccc(S(=O)(=O)N(C)c2cc(S(=O)(=O)N3CCC(C)CC3)c(C)cc2C)cc1	inactive	–
Cc1noc(C)c1-c1ccc2ncnc(N3CCOCC3)c2c1	inactive	–
Oc1cc(CN2COc3ccccc32)c(O)cc1CNC1CCCCC1	–	-11.4% [at 11.4 µM] (inactive)
COCCNc1ncnc2ccc(-c3ccccc3CN(C)C)cc12	15.8 µM (active)	–
O=C1O[C@@H]([C@H](O)[C@H](O)[C@H](O)CO)[C@@H](O)[C@@H]1O	–	7.22% [at 11.4 µM] (inactive)
CCCn1c(=O)c2[nH]c(-c3ccccc3)nc2n(CCC)c1=O	inactive	–
CCCCN1C(=O)NC(NC(=O)c2ccco2)(C(F)(F)F)C1=O (stereo not drawn)	inactive	–
CCNc1ncc2ncc(=O)n(Cc3cccs3)c2n1	12.6 µM (active)	–
CCCc1nnc(NC(=O)CCC(=O)NCc2ccccc2OC)s1	inactive	–
COc1ccc2[nH]c3c(NCCCN4CCCC4=O)ncnc3c2c1	inactive	–
COc1ccc(C(=O)N2CCC3(CC2)CN(C(=O)Nc2ccccc2)C3)cc1	inactive	–
Cn1nnnc1SCc1ccc(C(=O)Nc2ccc(Br)cc2)cc1	inactive	–
